The record followed here is PubChem BioAssay (NCATS).

The structures appear in SMILES notation. Inconclusive results are not listed. Active and inactive are the calls of the source. The call rests on the fitted dose curve; in most records, active means well fitted curve in either direction with a large enough effect (not every such curve was filed as active); inconclusive means small, poorly fitted or top-dose-only effect, or another doubt; inactive means flat fitted curve, though single readings scatter.
On the % scale 0 is the no-effect control and ±100 the full control effect.

The first test can be described thus: AP1 Signaling Pathway (AID 357).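 Further: ME-180 reporter cells stimulated with EGF at its EC50 level.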 The note with it: ME-180 AP-1-bla reporter, EGF-induced, beta-lactamase ratio, 5 h; at 17.2 µM (top of the series) unless noted. In outline:
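First, ME-180 AP-1-bla cells were cultured overnight at 37 °C in low-serum Opti-MEM. Next, titrated compounds with EC50 EGF were incubated 5 hours. Finally, CCF4 was added for 2.5 hours and the 460/530 nm ratio recorded.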
Consider `Cc1ccc(S(=O)(=O)N2CCN(c3nc(C)c4c(c3C#N)CC(C)(C)OC4)CC2)cc1`, for which the activity change, negative = inhibition was 1.26% (inactive). The same measure, in the same setting: for `Cc1cc(C)n(CC2CC(=O)N(c3ccc(F)c(Cl)c3)C2=O)n1` (centres undefined) the value was -5.28% (inactive); for `CN(C)CCCOC(=O)c1ccc(Cl)cc1Cl`, 13.3% (inactive).

Consider `COc1ccc(Nc2oc(-c3cccs3)nc2C#N)cc1`, for which the activity change, negative = inhibition is -23.7% (inactive). Same read-out and setting: for `OCCNc1nc(-c2ccccc2)c2ccccc2n1` the value was -11.6% (inactive); for `CNC(=O)Nc1cccc(NC(=O)NC)n1`, 13% (inactive); for `CCCOc1ccc(Cc2nn[nH]n2)cc1`, 6.52% (inactive). For the molecule `CC(C)c1nc(NCCN2CCOCC2)c(C#N)c2c1COC(C)(C)C2`, the activity change, negative = inhibition is -27% (inactive).

Consider `CC(C)Sc1nnc2n(CCc3ccccc3)c(=O)c3c4c(sc3n12)COC(C)(C)C4`, for which the activity change, negative = inhibition is -19.5% (inactive).

For the molecule `CC1(C)Cc2c(sc3nc(SCC#N)n(C4CCCCC4)c(=O)c23)CO1`, the activity change, negative = inhibition was 1.9% (inactive).

In the case of `CC1(C)Cc2c(C#N)c(SCC(=O)c3ccccc3)nc(N3CCOCC3)c2CS1`, the activity change, negative = inhibition was -7.36% (inactive). For `COC(=O)c1ccc(Oc2nc3ccccc3n3c(C)nnc23)cc1`, the activity change, negative = inhibition is 13% (inactive). Still for that read-out and setting: in the case of `C=CC[N+](C)(C)CCCNC(=O)/C=N/O` it was 6.86% (inactive).

For `O=S(=O)(c1ccccc1)N1CCC(N2CCCCCC2)CC1`, the activity change, negative = inhibition is 5.59% (inactive). On the same count and under the same terms, for `CCOC(=O)c1ccc(N=CC2=C(O)CC(c3ccco3)CC2=O)cc1` (centres undefined) the value was 2.87% (inactive); for `CC(C)(C)c1cccc(/C=N/O)c1O`, -17.8% (inactive); for `CCOC(=O)c1nc2nc(C)c(Cl)c(=O)n2[nH]1`, -6.21% (inactive). Same read-out and setting: in the case of `N#Cc1c(SCC(N)=O)nsc1SCc1ccc(Cl)cc1` it was -15.5% (inactive); in that of `CCc1c(C)c2cc(Cl)c(O)c(CN3CCCCC3)c2oc1=O`, 3.67% (inactive).

For the molecule `CCOC(=O)C1=Nc2ccccc2C1=[N+]=[N-]`, the activity change, negative = inhibition is -19% (inactive). Same read-out and setting: for `CCOC(=O)CSc1nnc2n(C3CCCCC3)c(=O)c3c4c(sc3n12)CCCC4` the value was -9.49% (inactive); for `CCCSc1nc(N2CCOCC2)c2c(c1C#N)CCCC2`, 20.8% (inactive). The same measure, in the same setting: in the case of `c1ccc2c(NCC3CCCO3)nc(-c3ccncc3)nc2c1` (centres undefined) it was -9.19% (inactive); in that of `CCC1(C)Cc2c(sc3c2c(=O)n(C)c2nnc(SCC(=O)c4ccc(Cl)cc4)n32)CO1` (centres undefined), -5.39% (inactive).

A short description of a further test: Stat Signaling Pathway (AID 446).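 Further: ME-180 cervical cancer cells given 40 pM IL-6 alongside compound; SIE-controlled beta-lactamase reporter measured as 460/530 nm FRET emission ratio.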 The note with it: ME-180 (cervical carcinoma) SIE beta-lactamase reporter, IL-6 stimulated, 5 h; at 17.2 µM (top of the series) unless noted. In outline: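 IL-6/STAT signaling read in ME-180 cells via an SIE beta-lactamase reporter. Stimulus was 40 pM IL-6 (its AC50) for 5 hrs, so both activation and inhibition register.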
`Cc1c(N=Cc2c(O)n(C3CCCCC3)c(=O)[nH]c2=O)c(=O)n(-c2ccccc2)n1C`: the activity, negative = inhibition was -1.79% (inactive). For `Cn1c(=O)c2c(nc(SCCN3CCCCC3)n2Cc2ccc(Cl)cc2)n(C)c1=O`, the activity, negative = inhibition was -9.94% (inactive).

Turning to `Cc1nnc(NCc2n[nH]c(=O)c3ccccc23)c2ccccc12`, the activity, negative = inhibition is 25.1% (inactive). For `COc1ccc(N2CCN(C3CC(=O)NC3=O)CC2)cc1` (centres undefined), the activity, negative = inhibition is 17.5% (inactive). As for `CCc1nc2sc3c(c2c(=O)o1)CCCC3`, the activity, negative = inhibition was 3.67% (inactive). Same read-out and setting: in the case of `CCc1nc(NC2CCCCC2)c(C#N)c2c1COC(C)(C)C2` it was 7.37% (inactive); in that of `CCOC(=O)C1=C(CSc2nc(-c3ccncc3)ccc2C#N)OC(N)=C(C#N)C1c1cccnc1` (centres undefined), -14.4% (inactive); in that of `CCCSc1nnc2n(-c3ccccc3OC)c(=O)c3c4c(sc3n12)CCC4`, 15% (inactive). In the case of `CC(C)c1nc(NCC2CCCO2)c(C#N)c2c1COC(C)(C)C2` (centres undefined), the activity, negative = inhibition was -3.72% (inactive). The same measure, in the same setting: in the case of `N#Cc1nc(COc2ccccc2Cl)oc1NCc1ccc(F)cc1` it was -20.3% (inactive). On to `N#CCSc1nc2c(cc1C#N)CCCCCC2`, for which the activity, negative = inhibition was 5.36% (inactive).

Regarding `N#CC1=C(N)N(c2ccccc2)C(c2ccccc2)C1(C#N)C#N` (centres undefined), the activity, negative = inhibition is -18.6% (inactive).

With `Clc1ccc(Cl)c(-c2ccc(/C=N/c3ncn[nH]3)o2)c1`, the activity, negative = inhibition is -6.04% (inactive).

As for `Cc1ccc2nc(NCc3ccccc3)[nH]c2c1`, the activity, negative = inhibition was -9.23% (inactive). As to `COc1cccc(-c2nc(N3CCC(C)CC3)c3ccccc3n2)c1O`, the activity, negative = inhibition is 5.63% (inactive). Consider `C=CCSc1nnc2n(-c3ccccc3OC)c(=O)c3c4c(sc3n12)CCC4`, for which the activity, negative = inhibition is 6.42% (inactive). On the same count and under the same terms, in the case of `Cc1ccc(S(=O)(=O)N2CCN(c3nc(C)c4c(c3C#N)CC(C)(C)OC4)CC2)cc1` it was 89.5% [activator] (active); in that of `Cc1cc(C)n(CC2CC(=O)N(c3ccc(F)c(Cl)c3)C2=O)n1` (centres undefined), -2.55% (inactive). Same read-out and setting: in the case of `CN(C)CCCOC(=O)c1ccc(Cl)cc1Cl` it was 2.76% (inactive); in that of `COc1ccc(Nc2oc(-c3cccs3)nc2C#N)cc1`, -1.34% (inactive). For the molecule `OCCNc1nc(-c2ccccc2)c2ccccc2n1`, the activity, negative = inhibition was -4.38% (inactive). With `CNC(=O)Nc1cccc(NC(=O)NC)n1`, the activity, negative = inhibition is 0.623% (inactive). The same measure, in the same setting: in the case of `CCCOc1ccc(Cc2nn[nH]n2)cc1` it was 2.28% (inactive); in that of `CC(C)c1nc(NCCN2CCOCC2)c(C#N)c2c1COC(C)(C)C2`, -1.06% (inactive).

On to `CC(C)Sc1nnc2n(CCc3ccccc3)c(=O)c3c4c(sc3n12)COC(C)(C)C4`, for which the activity, negative = inhibition was -3.01% (inactive).

Turning to `CC1(C)Cc2c(sc3nc(SCC#N)n(C4CCCCC4)c(=O)c23)CO1`, the activity, negative = inhibition is 10% (inactive). Regarding `CC1(C)Cc2c(C#N)c(SCC(=O)c3ccccc3)nc(N3CCOCC3)c2CS1`, the activity, negative = inhibition was 0.377% (inactive). Consider `COC(=O)c1ccc(Oc2nc3ccccc3n3c(C)nnc23)cc1`, for which the activity, negative = inhibition was 4.74% (inactive). Consider `C=CC[N+](C)(C)CCCNC(=O)/C=N/O`, for which the activity, negative = inhibition was 4.74% (inactive). As for `O=S(=O)(c1ccccc1)N1CCC(N2CCCCCC2)CC1`, the activity, negative = inhibition is 4.98% (inactive).

Regarding `CCOC(=O)c1ccc(N=CC2=C(O)CC(c3ccco3)CC2=O)cc1` (centres undefined), the activity, negative = inhibition is -4% (inactive). Consider `CC(C)(C)c1cccc(/C=N/O)c1O`, for which the activity, negative = inhibition was -5.38% (inactive). Same read-out and setting: in the case of `CCOC(=O)c1nc2nc(C)c(Cl)c(=O)n2[nH]1` it was 5.64% (inactive); in that of `N#Cc1c(SCC(N)=O)nsc1SCc1ccc(Cl)cc1`, -18% (inactive).

As to `CCc1c(C)c2cc(Cl)c(O)c(CN3CCCCC3)c2oc1=O`, the activity, negative = inhibition was 11.7% (inactive).

Regarding `CCOC(=O)C1=Nc2ccccc2C1=[N+]=[N-]`, the activity, negative = inhibition was -23.9% (inactive). Regarding `CCOC(=O)CSc1nnc2n(C3CCCCC3)c(=O)c3c4c(sc3n12)CCCC4`, the activity, negative = inhibition is -21.4% (inactive). The same measure, in the same setting: in the case of `CCCSc1nc(N2CCOCC2)c2c(c1C#N)CCCC2` it was -3.09% (inactive). As for `c1ccc2c(NCC3CCCO3)nc(-c3ccncc3)nc2c1` (centres undefined), the activity, negative = inhibition was 4.85% (inactive). For the molecule `CCC1(C)Cc2c(sc3c2c(=O)n(C)c2nnc(SCC(=O)c4ccc(Cl)cc4)n32)CO1` (centres undefined), the activity, negative = inhibition is -5.38% (inactive).
